Reference: PubChem BioAssay AID1159580 (chemical genetic matrix, 2015)
Out of some 5,500 compounds screened, about 2,000 (36%) were called active. About 18% were inconclusive and are not listed. No stated cut-off is given here; in the data, active means normalized growth mostly below about 0.91 (no sharp cut-off); inconclusive means no clear call, values can overlap the other calls; inactive means mostly above about 0.92. This is one part of the list.

Test: chemical genetic growth profiling, strain panel (AID 1159580);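 further: tested at 20 µM; growth read once vehicle control cultures reached saturation at 30 °C; 1 = growth at the plate median or of vehicle wells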
Details: S. cerevisiae deletion strains, growth OD

Measured: normalized growth

O=C(O)C1CC(=O)N(Cc2ccccc2Cl)C1 (stereo not drawn)
inactive: locus YAL013W, strain DEP1, stronger effect = lower value 1.01 | locus YBR229C, strain ROT2, stronger effect = lower value 1 | locus YCL061C, strain MRC1, stronger effect = lower value 1.02 | locus YDL101C, strain DUN1, stronger effect = lower value 0.994 | locus YDL134C, strain PPH21, stronger effect = lower value 1.01 | locus YDR150W, strain NUM1, stronger effect = lower value 0.947 | locus YEL061C, strain CIN8, stronger effect = lower value 1.03 | locus YGR078C, strain PAC10, stronger effect = lower value 1.01 | locus YHR030C, strain SLT2, stronger effect = lower value 1.15 | locus YHR087W, strain rtc3, stronger effect = lower value 1.01 | locus YJR043C, strain POL32, stronger effect = lower value 0.966 | locus YJR075W, strain HOC1, stronger effect = lower value 1 | locus YLR039C, strain RIC1, stronger effect = lower value 1.04 | locus YLR058C, strain SHM2 (second series), stronger effect = lower value 1 | locus YLR085C, strain ARP6, stronger effect = lower value 1.04 | locus YLR262C, strain YPT6, stronger effect = lower value 1.01 | locus YML094W, strain GIM5, stronger effect = lower value 1.04 | locus YMR219W, strain ESC1, stronger effect = lower value 1.01 | locus YMR263W, strain SAP30, stronger effect = lower value 1.01 | locus YMR307W, strain GAS1, stronger effect = lower value 1.02 | locus YNL153C, strain GIM3, stronger effect = lower value 0.992 | locus YNL298W, strain CLA4 (second series), stronger effect = lower value 1.07 | locus YNL322C, strain KRE1, stronger effect = lower value 1.01 | locus YNR030W, strain Alg12, stronger effect = lower value 1.03 | locus YOL006C, strain TOP1, stronger effect = lower value 1.08 | locus YPL055C, strain LGE1, stronger effect = lower value 0.931 | locus YPL241C, strain CIN2, stronger effect = lower value 1.11 | locus YPR135W, strain CTF4, stronger effect = lower value 1.06
